Luc counter: counter-screen: inhibitors of Kinase-Glo firefly luciferase. Q27757. Kinase-Glo luciferase, ATP luminescence, 8 min. Potency, µM (doses to about 38.3 µM), for the others: at the highest dose activity change, negative = inhibition, hits mostly inhibitors. actives 0.28% (n = 200,000). AID 1379; further: nearly all actives have a fitted effect of over 60% in size
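Kinase-Glo luciferase light output from ATP and luciferin was measured with 10 uM ATP, within the enzyme's linear range. Buffer: 50 mM imidazole pH 7.2, 50 mM KCl, 7 mM MgCl2, 0.01% Tween 20, 0.05% BSA; luminescence read after 8 min at ambient temperature.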
RORgamma inh: ROR gamma (mouse) transcription inhibition; P51450; Drosophila S2 Gal4-RORgamma UAS-luciferase reporter, 20 h; Potency, µM (highest dose often 53.6 µM), inactives show at the top dose activity change, negative = inhibition, actives largely listed as inhibitors; actives 5.4% (n = 310,000); further: nearly all actives have a fitted effect of over 60% in size
Target sequence (P51450 whole entry, looked up, the tested form may be a part): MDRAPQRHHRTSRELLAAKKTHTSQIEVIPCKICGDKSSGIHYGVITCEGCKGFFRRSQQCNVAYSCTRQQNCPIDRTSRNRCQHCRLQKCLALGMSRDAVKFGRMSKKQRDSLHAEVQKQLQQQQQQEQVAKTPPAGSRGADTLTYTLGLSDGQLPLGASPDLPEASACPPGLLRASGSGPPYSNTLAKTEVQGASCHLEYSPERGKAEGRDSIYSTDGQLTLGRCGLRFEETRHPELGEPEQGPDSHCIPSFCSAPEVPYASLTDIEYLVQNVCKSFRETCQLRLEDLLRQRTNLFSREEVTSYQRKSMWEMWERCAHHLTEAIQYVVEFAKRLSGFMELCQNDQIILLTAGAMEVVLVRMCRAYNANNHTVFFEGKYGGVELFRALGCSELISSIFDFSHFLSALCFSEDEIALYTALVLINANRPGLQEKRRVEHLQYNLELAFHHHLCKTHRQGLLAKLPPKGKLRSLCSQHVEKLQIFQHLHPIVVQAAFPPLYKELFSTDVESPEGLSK
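A Gal4/UAS one-hybrid system in insect cells: metallothionein-promoter Gal4–ROR gamma fusion plus Photinus luciferase reporter. Copper sulfate 700 uM final, 20 hr ambient incubation, luminescent detection after 10 min with reagent.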
VP16 counter: counter-screen for ROR gamma inhibitors: Gal4-VP16 reporter | Drosophila S2 Gal4-VP16 UAS-luciferase, luminescence, 20 h | Potency, µM (top dose mostly 53.6 µM), for the others: at the top dose activity, negative = inhibition, actives largely listed as inhibitors | actives 3.5% (n = 310,000) | AID 2546;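 further: Gal4-VP16 expression switched on by copper sulfate through the metallothionein promoter; nearly all actives have a fitted effect of over 50% in size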
* = called active by the depositor; [ ] = remark or other dose. A selection: hits, their analogues and other compounds. The true share with any hit is near 6.4%. The call rests on the fitted dose curve; in most records, active means well fitted curve in the direction sought with a large enough effect; inconclusive means small, poorly fitted or top-dose-only effect, or another doubt; inactive means no such curve, though single readings can be large; an effect the other way counts as inactive or inconclusive. On the % scale 0 is the no-effect control and ±100 the full control effect; potency means the concentration at half of the fitted maximal effect.

Cc1cccc(Sc2nc(-c3ccccc3)ncc2C(=O)O)c1 was read as Luc counter 2.5%, RORgamma inh 35.0% and VP16 counter -4.7%.
`CC1(C)OC[C@@H]2O[C@H](n3cnc4c(N)nc(Cl)nc43)[C@@H](OS(C)(=O)=O)[C@@H]2O1` gave Luc counter -1.2%[7.66 µM].
`CCOc1ccc(NC(=O)c2c3c(nc4ccccc24)CCC3)cc1` gave Luc counter -0.4%, RORgamma inh -1.0% and VP16 counter -16.5%.
Screening COc1ccc(-c2nc3c(c4c2C[C@H](c2ccccc2)OC4)CN(C(=O)N[C@@H](C)c2ccccc2)CC3)c(C)c1 returned Luc counter -0.7%[7.66 µM].
COc1ccc(-n2c(C)nc3cc(C(=O)NCCN4CCOCC4)ccc32)cc1 was read as Luc counter -3.9%, RORgamma inh 1.2% and VP16 counter 6.0%.
CCOc1ccc(/C=N/n2cnnc2)cc1 was read as Luc counter 2.4%, RORgamma inh 14.6% and VP16 counter -4.6%.
For CC1CC(NNC(=O)c2ccccc2)=Nc2ccccc2N1C (stereo not drawn) the results were Luc counter 0.6%, RORgamma inh 1.78µM* and VP16 counter 5.01µM*.
Screening O=C(NNC1OC(CO)C(O)C(O)C1O)c1cccnc1 (stereo not drawn) returned Luc counter -0.8%, RORgamma inh -5.0% and VP16 counter -24.0%.
O=C1C=C(N(CCO)Cc2ccccc2)c2ccccc2C1=O was read as Luc counter -7.1%, RORgamma inh 7.08µM* and VP16 counter inconclusive.
`CCN(CC)CCCn1c(-c2ccccc2)nc2c(NCCOC)nc(C)nc21` gave Luc counter -1.6%, RORgamma inh -11.1% and VP16 counter -1.2%.
`COC(=O)c1c(-c2ccc(C)cc2)csc1NC(=S)NC(=O)c1ccc(F)cc1` gave Luc counter 0.7%, RORgamma inh 2.51µM* and VP16 counter 5.01µM*.
CCOC(=O)C1=C(C)NC2=C(C(=O)CC(C)(C)C2)C1c1cccc(C)n1 (stereo not drawn) was read as Luc counter 0.4%, RORgamma inh -3.7% and VP16 counter -20.6%.
`FC(F)(F)c1cnc(-c2cnc(-c3ccncc3)nc2)c(Cl)c1` gave Luc counter 2.0%, RORgamma inh -7.2% and VP16 counter -8.9%.
`Fc1ccc(-c2csc(N3CCC(c4ccccc4)C3)n2)cc1` (stereo not drawn) gave Luc counter -5.6%, RORgamma inh -42.6% and VP16 counter 4.8%.
For CC(=N/O)/C(C)=N\NC(=O)c1ccccn1 the results were Luc counter inconclusive, RORgamma inh 6.31µM* and VP16 counter 5.01µM*.
For COC(=O)c1c(-c2ccccc2)c[nH]c1C the results were RORgamma inh inconclusive and VP16 counter 22.3%.
For Cc1c(C)c2ccc(OC(C)C(=O)NCCc3c[nH]c4ccccc34)cc2oc1=O (stereo not drawn) the results were RORgamma inh 7.1% and VP16 counter 2.0%.
For CCCCn1c(=O)c2[nH]c(C34CC5CC(CC3C5)C4)nc2n(CCCO)c1=O the results were Luc counter -4.3%[39.9 µM], RORgamma inh inconclusive and VP16 counter -16.7%.
CCN(CC)CC(O)CN1c2ccccc2Sc2ccccc21 (stereo not drawn) was read as RORgamma inh -17.6% and VP16 counter -1.3%.
For COc1ccc(C(C(=O)Nc2ccc(C(C)C)cc2)N(C)C(=O)c2ccc(=O)[nH]c2)cc1 (stereo not drawn) the results were Luc counter 0.6%, RORgamma inh 17.8µM* and VP16 counter -1.8%.
For CC(C)=CCC/C(C)=C/C=N/NC(=O)c1ccc([N+](=O)[O-])cc1 the results were Luc counter -0.4%, RORgamma inh 3.55µM* and VP16 counter 2.82µM*.
Screening CC(=O)Nc1ccc(S(=O)(=O)Nc2ccc3c(c2)OCCO3)cc1Cl returned RORgamma inh inconclusive and VP16 counter 12.6µM*.
For Cc1ccc(NC(=O)NC(=O)c2cnccc2C(F)(F)F)c(C)c1 the results were RORgamma inh 15.9% and VP16 counter 5.0%.
`Oc1ccc(/C=N/n2c(C3CCCCC3)n[nH]c2=S)c(O)c1` gave RORgamma inh -16.0% and VP16 counter -3.2%.
Screening COc1ccc(CCC(=O)OCc2csc(CC(=O)Nc3ccccc3C)n2)cc1 returned RORgamma inh -0.8% and VP16 counter 3.4%.
Screening O=C(c1cccc([N+](=O)[O-])c1)c1ccc2[nH]c(=O)[nH]c2c1 returned RORgamma inh -0.7% and VP16 counter -9.9%.
`O=C(C[n+]1cccc(CNC(=O)c2ccc(OC(F)F)cc2)c1)Nc1cc(C(F)(F)F)ccc1Cl` gave Luc counter 4.0%, RORgamma inh -6.9% and VP16 counter 1.4%.
Screening COC(=O)C1=C(C(=O)OC)SC2(S1)C(C(=O)OC)=C(C(=O)OC)SC1=C2c2cccc(C)c2NC1(C)C returned Luc counter 0.4%, RORgamma inh 5.62µM* and VP16 counter inconclusive.
`CCC(CC)c1nnc(NC(=O)CCNC(=O)c2ccccc2Cl)s1` gave Luc counter 4.0%, RORgamma inh inconclusive and VP16 counter 0.5%.
`Cc1cccc(C2=NN(c3ccccc3)[C@H](CO)[C@H]2c2ccc(Cl)cc2)c1` gave Luc counter 1.8%[39.9 µM], RORgamma inh 33.5% and VP16 counter 39.8µM*.
Screening COc1cc(C(=O)Oc2ccccc2/C=N/NC(=O)c2ccc(Cl)cc2)cc(OC)c1OC returned Luc counter -0.7%, RORgamma inh 6.31µM* and VP16 counter 11.2µM*.
For CC1(c2ccc(Cl)cc2)NC(=O)CS1 (stereo not drawn) the results were Luc counter -1.4%, RORgamma inh 5.4% and VP16 counter inconclusive.
`CCCC(=O)C1=C(N2CCCCC2)CC(C)(C)C(C(=O)OC)C1=O` (stereo not drawn) gave Luc counter -2.7%, RORgamma inh 13.2% and VP16 counter 0.5%.
Screening Cc1cc(C)c(N(CC(=O)NCc2ccccc2)C(=O)c2csnn2)c(C)c1 returned RORgamma inh -0.3% and VP16 counter -7.9%.
For Cc1cc(C(=O)NCc2cc(F)cc3c2OCOC3)nn1C the results were RORgamma inh -16.2% and VP16 counter 5.8%.
Screening COc1ccc(NC(=O)CN(C)CC(=O)Nc2ccccc2SC)cc1 returned Luc counter 0.0%, RORgamma inh -0.6% and VP16 counter 22.8%.
`O=C1c2ccncc2C(=O)N1CO` gave Luc counter -0.6%, RORgamma inh -14.6% and VP16 counter -7.6%.
For CN(C1CCCCC1)S(=O)(=O)c1ccc(NC(=S)NC(=O)c2cccs2)cc1 the results were Luc counter -1.0%, RORgamma inh 5.62µM* and VP16 counter inconclusive.
For O=C(COC(=O)c1cc(-c2cccc(Br)c2)nc2ccccc12)NCC1CCCO1 (stereo not drawn) the results were Luc counter -1.1%, RORgamma inh 36.1% and VP16 counter -2.8%.
`COc1ccc(NC(=O)c2cccc([N+](=O)[O-])c2)cc1` gave Luc counter inconclusive, RORgamma inh -0.1% and VP16 counter -9.8%.

Source: PubChem
